The assay can be described thus: p53 small molecule agonists, cell-based qHTS assay with human liver microsomes (AID 1963577). The method, boiled down: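 In this qHTS, p53 response-element beta-lactamase cells receive test compound together with a microsome/NADPH activating system (0.5 mg/mL final each) and are incubated 16 h at 37 C before LiveBLAzer fluorescence detection.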
A general note: qHTS replaces the single test concentration by a dilution series.

Results filed as inconclusive are left out. A call without a number means that no potency is given here. A number with no mark means an inactive call. Activity calls are given as the source filed them. Calls come from the whole dose curve.

Turning to `CC(C)(CO)[C@@H](O)C(=O)NCCC(=O)O`, the Potency entry is “inactive”.

Take `O=C1OC(=O)c2c(Cl)c(Cl)c(Cl)c(Cl)c21`: the Potency entry is “inactive”.

Turning to `CCSC(=O)N(CC)CC`, the Potency result was “inactive”.

Consider `C[Si](C)=O`, for which the activation was 3.5% [at 5.99 µM].

On to `CCCCCCCCCCCCI`, for which the Potency entry was “inactive”.

Regarding `Cc1cccc(Cl)c1`, the Potency entry is “inactive”.

Consider `O=C[C@H](O)[C@H](O)[C@H](O)CO`, for which the Potency entry is “inactive”.

For the compound `CCCCNc1ccccc1`, the Potency result was “inactive”.

Take `Nc1ncnc2c1ncn2Cc1c(F)cccc1Cl`: the Potency entry was “inactive”.

With `CCC(C)(C)C`, the Potency result is “inactive”.

On to `CN(C)c1cc(NC(=O)CNC(C)(C)C)c(O)c2c1C[C@H]1C[C@H]3[C@H](N(C)C)C(=O)C(C(N)=O)=C(O)[C@@]3(O)C(=O)C1=C2O`, for which the Potency entry is “inactive”.

`Cc1ccc(-c2ccccc2)cc1`: the Potency result is “inactive”.

On to `c1ccc(CNc2ncnc3c2ncn3C2CCCCO2)cc1` (stereo not drawn), for which the Potency entry was “inactive”.

Consider `CCCCCCCC(=O)OCCCCCC`, for which the Potency entry is “inactive”.

Consider `C=C(C)C(=O)OCCCCCCOC(=O)C(=C)C`, for which the Potency entry is “inactive”.

As to `CCCCCc1cccc(=O)o1`, the Potency entry was “inactive”.

As to `O=S(=O)(O)CO`, the Potency entry was “inactive”.

With `NCCN1CCNC1=O`, the Potency entry was “inactive”.

On to `CN1N=C(C(N)=O)CCC1=O`, for which the Potency entry is “inactive”.

Consider `CO[C@@H]1[C@@H](O[C@@H]2O[C@H](C)[C@@H](O[C@H]3C[C@@](C)(O)[C@@H](O)[C@H](C)O3)[C@H](N(C)C)[C@H]2O)[C@@H](CC=O)C[C@@H](C)[C@@H](O[C@@H]2CC[C@H](N(C)C)[C@@H](C)O2)/C=C/C=C/C[C@@H](C)OC(=O)C[C@H]1OC(C)=O`, for which the Potency result was “inactive”.

Regarding `CC1COc2ccccc2N1` (stereo not drawn), the Potency result was “inactive”.

With `CC(=O)N(c1onc(C)c1C)S(=O)(=O)c1ccc(N)cc1`, the Potency result is “inactive”.

With `CCN(CC)c1ccc(C=O)c(O)c1`, the Potency result was “inactive”.

Regarding `CCc1cccc(CC)c1NC(=O)C(=O)O`, the Potency result was “inactive”.

With `O=[N+]([O-])c1ccccc1Nc1ccccc1`, the Potency entry is “inactive”.

In the case of `CC(C)CCOCCC(C)C`, the Potency result is “inactive”.

As for `C=C(C)[C@@H]1CCC2=CCC[C@@H](C)[C@]2(C)C1`, the Potency result was “inactive”.

As to `CC(=O)O[C@H]1C[C@@H]2CC[C@@]1(C)C2(C)C`, the Potency result is “inactive”.

On to `C=CC(=O)OCCCCCCCC`, for which the Potency entry was “inactive”.

Consider `CCCCCCS`, for which the Potency result was “inactive”.

As for `O=c1n(CCO)c(=O)n(CCO)c(=O)n1CCO`, the Potency entry was “inactive”.

With `CN(C)c1ccc(C(=N)c2ccc(N(C)C)cc2)cc1`, the Potency result was “inactive”.

`NCCCN1CCN(CCCN)CC1`: the Potency entry is “inactive”.

Source of the values: PubChem BioAssay (Tox21).
